In all, about 39,000 compounds went through this assay and about 3,300 (8.5%) were called active. This excerpt belongs to a sample that is enriched for actives.
System: HepG2
Experiment: cytotoxicity call (relative viability < 0.9)
Settings: 10 µM

How did the cytotoxicity call turn out when CC(C)NC(=O)N(C)C[C@H]1Oc2ccc(NC(=O)CCN3CCOCC3)cc2C(=O)N([C@H](C)CO)C[C@H]1C was run?
The cytotoxicity call was “inactive”.

Which cytotoxicity call does the source give for O=C(C[C@H]1C[C@H]2c3cc(NC(=O)Nc4ccc(C(F)(F)F)cc4)ccc3O[C@H]2[C@@H](CO)O1)NCc1cc(F)ccc1F here?
The cytotoxicity call was “inactive”.

With O=C(C[C@@H]1CC[C@@H]2[C@H](COC[C@H](O)CN2C(=O)Nc2cccc(F)c2)O1)NCCCN1CCOCC1 as the compound, how does the cytotoxicity call read?
Its cytotoxicity call is “inactive”.

Which cytotoxicity call does the source give for C[C@H]1CCCCO[C@H](CN(C)S(=O)(=O)c2ccc(Cl)cc2)[C@@H](C)CN([C@@H](C)CO)C(=O)c2cc(NC(=O)NC3CCCCC3)ccc2O1 here?
Its cytotoxicity call is “inactive”.

Which cytotoxicity call does the source give for C[C@@H]1CCCCO[C@H](CN(C)C(=O)NC2CCCCC2)[C@H](C)CN([C@H](C)CO)C(=O)c2cc(NC(=O)Nc3ccc(F)cc3)ccc2O1 here?
Its cytotoxicity call is “active”.

How did the cytotoxicity call turn out when CC(C)c1cccc(NC(=O)C[C@H]2CC[C@H]3[C@@H](COc4ccc(NC(=O)c5ccc(C#N)cc5)cc4C(=O)N3C)O2)c1 was run?
Its cytotoxicity call is “inactive”.

Which cytotoxicity call does the source give for C[C@@H]1CN([C@@H](C)CO)C(=O)c2cc(NC(=O)Nc3ccccc3)ccc2O[C@@H]1CN(C)Cc1ccc(Oc2ccccc2)cc1 here?
The cytotoxicity call was “active”.

How did the cytotoxicity call turn out when C[C@@H]1CCCCO[C@@H](CN(C)CC2CCCCC2)[C@@H](C)CN([C@H](C)CO)C(=O)c2cc(NC(=O)c3ccccc3)ccc2O1 was run?
Its cytotoxicity call is “active”.

How did the cytotoxicity call turn out when C[C@@H]1CCCCO[C@@H](CN(C)Cc2ccc(Cl)c(Cl)c2)[C@H](C)CN([C@@H](C)CO)C(=O)c2cc(NC(=O)Nc3ccc(F)cc3)ccc2O1 was run?
The cytotoxicity call was “inactive”.

How did the cytotoxicity call turn out when COc1c(C)c2c(c(O)c1CC=C(C)CCC(=O)O)C(=O)OC2 was run?
Its cytotoxicity call is “active”.

CC(C)(C)OC(=O)C[C@H]1C/C=C/CC[C@H](Cc2ccc(F)cc2)C(=O)O[C@H](c2ccccc2)CNC1=O was tested. Which cytotoxicity call did it give?
The cytotoxicity call was “inactive”.

For C[C@@H]1CN([C@@H](C)CO)C(=O)c2cc(NC(=O)CCC(F)(F)F)ccc2O[C@@H](C)CCCCO[C@@H]1CN(C)Cc1ccc(C(=O)O)cc1, which cytotoxicity call is on record?
The cytotoxicity call was “inactive”.

How did the cytotoxicity call turn out when C[C@@H]1CN([C@@H](C)CO)C(=O)c2cc(NC(=O)CCC(F)(F)F)ccc2O[C@@H]1CN(C)C(=O)Nc1cccc2ccccc12 was run?
Its cytotoxicity call is “inactive”.

For O=C(OC(C(F)(F)F)C(F)(F)F)N1CCN(Cc2ccc(C(F)(F)F)cc2N2CCCC2)CC1, which cytotoxicity call is on record?
Its cytotoxicity call is “inactive”.

With C[C@@H]1CN([C@@H](C)CO)C(=O)c2cc(NC(=O)C3CCCCC3)ccc2O[C@@H](C)CCCCO[C@H]1CN(C)Cc1ccc(Cl)c(Cl)c1 as the compound, how does the cytotoxicity call read?
Its cytotoxicity call is “active”.

With COc1cccc(S(=O)(=O)Nc2ccc3c(c2)[C@@H]2C[C@@H](CC(=O)NCc4cccc(F)c4)O[C@H](CO)[C@@H]2O3)c1 as the compound, how does the cytotoxicity call read?
The cytotoxicity call was “inactive”.

C[C@H]1CN([C@@H](C)CO)C(=O)c2cc(NS(=O)(=O)c3ccc(Cl)cc3)ccc2O[C@@H]1CN(C)Cc1ccc(Oc2ccccc2)cc1 was tested. Which cytotoxicity call did it give?
Its cytotoxicity call is “active”.

C[C@@H]1CN([C@@H](C)CO)C(=O)CCCn2nncc2CO[C@@H]1CN(C)S(=O)(=O)c1ccc2c(c1)OCCCO2 was tested. Which cytotoxicity call did it give?
Its cytotoxicity call is “inactive”.

For C[C@@H]1CN([C@H](C)CO)C(=O)c2cccc(NC(=O)c3ccncc3)c2O[C@H]1CN(C)Cc1ccc2c(c1)OCO2, which cytotoxicity call is on record?
The cytotoxicity call was “inactive”.

C[C@@H]1CN([C@H](C)CO)C(=O)c2cc(NC(=O)Nc3cccc4ccccc34)ccc2O[C@@H]1CN(C)S(=O)(=O)c1ccc(F)cc1 was tested. Which cytotoxicity call did it give?
Its cytotoxicity call is “inactive”.

How did the cytotoxicity call turn out when COc1cccc(CN(C)C[C@@H]2OCc3ccccc3-c3c(n(C)c4ccccc34)C(=O)N([C@H](C)CO)C[C@H]2C)c1 was run?
Its cytotoxicity call is “inactive”.

C[C@H]1CN([C@@H](C)CO)C(=O)c2cc(NC(=O)Nc3ccccc3)ccc2O[C@H]1CN(C)Cc1ccc(C(=O)Nc2ccccc2N)cc1 was tested. Which cytotoxicity call did it give?
Its cytotoxicity call is “inactive”.

How did the cytotoxicity call turn out when C[C@H]1CN([C@@H](C)CO)C(=O)c2c(c3ccccc3n2C)-c2ccccc2CO[C@@H]1CN(C)Cc1ccc(C(F)(F)F)cc1 was run?
The cytotoxicity call was “inactive”.

COCCC(=O)N1C[C@H]2CN(c3cnn(C)c3)C(=O)[C@@H]2C1 was tested. Which cytotoxicity call did it give?
The cytotoxicity call was “inactive”.

With Cc1ccc(S(=O)(=O)Nc2ccc3c(c2)C(=O)N([C@H](C)CO)C[C@@H](C)[C@@H](CN(C)Cc2ccc4c(c2)OCO4)OCCCC[C@@H](C)O3)cc1 as the compound, how does the cytotoxicity call read?
The cytotoxicity call was “active”.

C[C@@H]1CN([C@H](C)CO)C(=O)c2cccc(NS(=O)(=O)c3cccs3)c2O[C@@H]1CN(C)Cc1ccc(Cl)c(Cl)c1 was tested. Which cytotoxicity call did it give?
The cytotoxicity call was “inactive”.

With COc1ccc(S(=O)(=O)N(C)C[C@H]2OCc3cn(nn3)CCCC(=O)N([C@H](C)CO)C[C@@H]2C)cc1 as the compound, how does the cytotoxicity call read?
Its cytotoxicity call is “inactive”.

For C[C@H]1CN([C@@H](C)CO)C(=O)c2cc(NC(=O)Nc3cccc4ccccc34)ccc2O[C@H]1CN(C)Cc1ccccc1, which cytotoxicity call is on record?
The cytotoxicity call was “inactive”.

How did the cytotoxicity call turn out when CN1CCN(C(=O)C[C@@H]2C=C[C@@H](NC(=O)c3ccc4c(c3)OCO4)[C@H](CO)O2)CC1 was run?
The cytotoxicity call was “inactive”.

With C[C@@H]1CCCCO[C@@H](CN(C)Cc2ccc(Cl)c(Cl)c2)[C@@H](C)CN([C@H](C)CO)C(=O)c2cc(NS(C)(=O)=O)ccc2O1 as the compound, how does the cytotoxicity call read?
Its cytotoxicity call is “inactive”.

Which cytotoxicity call does the source give for COc1ccc(NC(=O)Nc2ccc3c(c2)C(=O)N([C@@H](C)CO)C[C@@H](C)[C@H](CN(C)CC2CCCCC2)O3)cc1 here?
Its cytotoxicity call is “inactive”.

With O=C1CCCSc2ccccc21 as the compound, how does the cytotoxicity call read?
The cytotoxicity call was “inactive”.

For C[C@@H]1CCCCO[C@@H](CN(C)Cc2ccccc2)[C@@H](C)CN([C@@H](C)CO)C(=O)c2cc(NC(=O)Nc3cccc4ccccc34)ccc2O1, which cytotoxicity call is on record?
The cytotoxicity call was “inactive”.

Which cytotoxicity call does the source give for Cn1nc(C(=O)O)c2ccccc2c1=O here?
The cytotoxicity call was “inactive”.

With C[C@@H]1CN([C@H](C)CO)C(=O)c2cccc(NC(=O)c3ccncc3)c2O[C@@H]1CN(C)S(=O)(=O)c1cccs1 as the compound, how does the cytotoxicity call read?
Its cytotoxicity call is “active”.

Which cytotoxicity call does the source give for COc1ccc(CN(C)C[C@H]2OCCCC[C@H](C)Oc3ccc(NC(=O)CCC(F)(F)F)cc3C(=O)N([C@H](C)CO)C[C@H]2C)cc1 here?
Its cytotoxicity call is “active”.

How did the cytotoxicity call turn out when CCCC(=O)Nc1ccc2c(c1)C(=O)N(C)[C@@H]1CC[C@@H](CC(=O)NCCN3CCCCC3)O[C@H]1CO2 was run?
The cytotoxicity call was “inactive”.
